USP10 inh: blocks human USP10 ubiquitin-rhodamine cleavage. 47,000 tested, 1.1% active. inhibition, % at 20 µM. purified USP10, Ub-rhodamine fluorescence, 60 min. Q14694
Target sequence (Q14694 whole entry, looked up): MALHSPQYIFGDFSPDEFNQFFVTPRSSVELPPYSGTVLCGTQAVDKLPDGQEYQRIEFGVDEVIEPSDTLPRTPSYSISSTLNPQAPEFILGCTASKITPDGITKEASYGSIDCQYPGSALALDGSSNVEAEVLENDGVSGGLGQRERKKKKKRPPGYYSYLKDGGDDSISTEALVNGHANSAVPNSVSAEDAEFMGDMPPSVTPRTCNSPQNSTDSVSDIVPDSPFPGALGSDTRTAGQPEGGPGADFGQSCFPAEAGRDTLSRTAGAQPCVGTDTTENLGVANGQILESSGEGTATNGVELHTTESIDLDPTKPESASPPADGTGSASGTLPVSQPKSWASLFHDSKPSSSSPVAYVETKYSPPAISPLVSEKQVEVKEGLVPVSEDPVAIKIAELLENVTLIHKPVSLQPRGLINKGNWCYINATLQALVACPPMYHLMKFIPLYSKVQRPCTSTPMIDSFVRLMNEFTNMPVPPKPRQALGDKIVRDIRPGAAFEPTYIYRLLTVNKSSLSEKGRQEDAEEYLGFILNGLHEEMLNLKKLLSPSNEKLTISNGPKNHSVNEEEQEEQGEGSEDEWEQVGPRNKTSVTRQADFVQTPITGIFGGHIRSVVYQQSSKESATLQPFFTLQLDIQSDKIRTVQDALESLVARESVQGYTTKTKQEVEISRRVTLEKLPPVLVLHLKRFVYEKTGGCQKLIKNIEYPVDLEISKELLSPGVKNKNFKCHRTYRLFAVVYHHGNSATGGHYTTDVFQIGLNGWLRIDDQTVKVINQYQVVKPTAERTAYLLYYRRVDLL
UCHL1 inh: blocks human UCHL1 ubiquitin-rhodamine cleavage. P09936. inhibition, % at 20 µM. 47,000 tested, 0.2% active. purified UCHL1, Ub-rhodamine cleavage fluorescence
USP28 block: blocks human USP28 ubiquitin-rhodamine cleavage; Q96RU2; purified USP28, Ub-rhodamine cleavage fluorescence, 30 min; inhibition, % at 25 µM; 47,000 tested, 3% active
OTUD3 inh: human OTUD3 deubiquitinase inhibition; Q5T2D3; purified OTUD3, Ub-rhodamine fluorescence, 2 h; inhibition, % at 25 µM; 47,000 tested, 0.7% active; AID 1645858
USP7 block: human USP7 deubiquitinase inhibition; Q93009; purified USP7, Ub-rhodamine cleavage fluorescence; 47,000 tested, 0.3% active; inhibition, % at 20 µM
* = called active by the depositor; · = not tested or not shown. In the library only some 4.2% were active in any assay of this set; here they are far more common. Cut-off read from the data, not from the text of the source: active = inhibition above about 30%; inactive = the rest.

SMILES | USP10 inh | UCHL1 inh | USP28 block | OTUD3 inh | USP7 block
C/C=C/C1=CC(=O)C(O)C1O (stereo not given) | -2.0 | -1.7 | 5.0 | 5.8 | -0.2
COCC(=O)N1C[C@H](Oc2ccccn2)[C@H]2C[C@@H]1CC[C@H]2OC | 0.2 | -0.5 | -1.3 | -5.6 | 1.2
Cc1noc(NS(=O)(=O)c2ccc(NC(=O)CSc3ccc4ccccc4c3)cc2)c1C | 28.3 | 8.5 | 35.8* | 15.2 | 13.2
Cc1ccc(S(=O)(=O)N2CCC(c3c(C)[nH]c4ccccc34)CC2)cc1 | -4.5 | 2.9 | 3.2 | -0.3 | -7.2
N=c1sccn1CC(=O)Nc1ccc(Oc2ccccc2)cc1 | -7.1 | -2.3 | 37.1* | 4.5 | -68.0
Cc1ccc(-n2c(-c3ccccc3)cn3c4c(=O)[nH]c(=O)n(C)c4nc23)cc1C | 4.0 | -1.2 | 4.8 | -0.5 | 2.9
CCCOc1ccc(C2CN3C(=O)CN(C4CC4)C(=O)[C@]3(C)c3[nH]c4ccccc4c32)cc1OC (stereo not given in full) | 0.0 | 8.2 | 11.2 | 13.2 | 9.1
COc1cccc(C(=O)Nc2cc3c4c(c2)CC(=O)N4CCC3)c1 | -1.2 | 2.2 | 33.0* | -13.3 | -1.7
Cc1cccc(NC(=O)c2cc3cccnc3n(C)c2=O)c1 | -2.2 | -0.7 | 31.4* | -3.7 | 0.4
CC(=O)c1cc2c(=O)c3c(C(=O)O)c(O)c(O)cc3oc2c(C(C)=O)c1-c1coc2cc(O)c(O)c(C(=O)O)c2c1=O | -3.3 | 1.3 | 40.4* | 59.5* | -138.9
CCOc1ccc(CNC(=O)c2nnc(C(=O)Nc3ccc(OC)cc3)s2)cc1 | 14.6 | 0.0 | 16.8 | 8.5 | 8.0
CCOc1ccc(-c2nc(SCC(=O)Nc3cccc(C)c3)n3[nH]c(=O)cc3n2)cc1 | 53.1* | 14.3 | 18.2 | 26.5 | -141.0
CS(=O)(=O)N1CCCc2cc(C(=O)Nc3ccc4c(c3)OCO4)ccc21 | 3.6 | 1.6 | 85.1* | 14.3 | 0.9
CCc1[nH]c(=O)cc2cc(OC)c(OC)cc12 | 79.5* | 48.2* | 96.8* | 92.2* | -51.2
CCCCc1nc2sc3c(SCC(=O)Nc4cccc(C)c4)ncnc3c2c2c1CCC2 | -1.6 | -2.7 | 4.2 | -8.1 | -3.2
Cc1c(C#N)c2ccccc2n1CC(=O)NCc1ccc2c(c1)OCO2 | 25.4 | 2.2 | 32.1* | -27.3 | 3.5
O=C(COc1ccc(F)cc1)Nc1noc(-c2ccccc2)n1 | 2.1 | 2.4 | 44.1* | -0.9 | 6.0
O=C(NCCc1ccccc1)c1nnn(Cc2cccc(Cl)c2)c1-n1cccc1 | 0.0 | 3.4 | 78.4* | -26.4 | 6.3
Cc1cc(Cl)ccc1OCC(=O)Nc1ncnc2sc3c(c12)CCCC3 | -1.3 | -3.7 | -6.5 | -5.0 | -8.9
c1ccc(-c2nc3sc4c(NCc5ccccn5)ncnc4c3c3c2CCC3)cc1 | -7.6 | -6.5 | -5.6 | -0.5 | -2.1
Cc1ccc(CNS(=O)(=O)c2cc3[nH]c4c(c3cc2C)C(=O)CCC4)cc1 | 0.1 | -1.8 | 43.6* | -11.8 | -6.7
CCc1nc(N2CCCC2=O)sc1C(=O)Nc1cccc(C(C)=O)c1 | 1.6 | 4.2 | 52.3* | 8.3 | 0.2
CCc1ccc(NC(=O)C(C)OC(=O)/C=C/c2ccc(S(=O)(=O)Nc3cccc(S(N)(=O)=O)c3)cc2)cc1 (stereo not given) | 32.6* | 4.3 | 27.4 | 16.5 | 9.3
Cn1ccc2c(cc(C(=O)NC3CCN(Cc4ccccc4)CC3)n2C)c1=O | -4.8 | 0.1 | 31.7* | 2.8 | 1.5
O=C1COC[C@H]([C@H](O)c2ccc(NC(=O)c3ccc(F)c(Cl)c3)cc2)N1 | 6.1 | 2.8 | 25.7 | -10.5 | -0.3
SMILES | USP10 inh | UCHL1 inh | USP28 block | OTUD3 inh | USP7 block
O=C(c1cc(NCc2ccc(F)cc2)nc2ccccc12)N1CCOCC1 | 0.6 | -5.0 | -10.3 | -10.5 | -23.0
Cn1c(C(=O)NCCc2ccc(S(N)(=O)=O)cc2)cc2sc(Cl)cc21 | 3.4 | 3.0 | 41.5* | -15.0 | 0.3
CCC(=O)Nc1ccc(-c2nc(Cn3cc(C)cn3)c(C)o2)cc1 | 0.8 | 0.6 | 55.1* | -9.5 | -1.1
CS(=O)(=O)c1ccc(-c2nnc(NC(=O)c3ccco3)o2)cc1 | 1.9 | 0.1 | 8.6 | 9.6 | 4.5
COc1ccccc1N/C=C/c1onc(-c2c(F)cccc2Cl)c1C#N | -5.5 | -44.1 | -192.1 | -107.0 | -173.8
CC(C)(C)n1ncc2c(=O)n(CC(=O)N3CCCc4ccccc43)cnc21 | -5.9 | -1.7 | 2.5 | 1.2 | 44.9*
CC(C)OCCCN1C(=O)C2C(C(=O)Nc3ccc(Oc4ccccc4)cc3)C3C=CC2(O3)C1C(=O)NC1CCCCC1 (stereo not given) | 5.1 | 2.7 | 18.1 | 32.7* | -14.8
CCN1CCN(S(=O)(=O)c2c(C)nn(-c3ccc(C)cc3)c2C)CC1 | 2.5 | 0.0 | 5.9 | 5.7 | -3.3
O=C(NC1CCN(Cc2ccccc2)CC1)c1[nH]nc2c1CCc1ccccc1-2 | 1.1 | 4.4 | 62.1* | -24.9 | 2.3
O=C1C/C(=C\c2ccc3c(c2)OCO3)Cc2ccccc21 | 9.1 | 2.4 | 30.4* | 11.5 | 2.7
COc1ccc(NC(=O)c2cc(-c3ccncc3)n(-c3ccc(F)cc3)n2)cc1OC | -0.6 | 2.5 | 2.9 | -1.9 | 1.3
Cc1ccc(NC(=O)c2ccc(Nc3nnc(C)c4ccccc34)cc2)cc1 | -0.5 | 1.8 | 75.3* | -1.8 | 3.0
CC(C)CN1C[C@@]23CN(C(=O)NC4CCCC4)C[C@@H](C[C@@H]2S1(=O)=O)O3 | 2.2 | 2.3 | 9.1 | 7.6 | ·
O=C1CC(O)C(O)c2cccc(O)c21 (stereo not given) | 12.5 | 16.6 | 34.1* | 26.1 | -41.6
Cn1cccc1C(=O)C(=O)Nc1ccc(F)cc1F | -0.5 | -1.4 | 0.6 | -2.2 | -6.0
CC(C)c1ccc(N2CCN(CC3CCCCC3)C2=O)cc1 | 4.6 | 0.1 | 1.1 | 0.0 | 4.8
O=c1[nH]c2ccccc2n1CCCOc1ccc(Cl)cc1 | 5.8 | 4.3 | 39.8* | 0.7 | -29.4
Cc1cc(C)cc(N(CCC(=O)Nc2ccccc2)S(=O)(=O)c2ccc3ccccc3c2)c1 | 9.6 | 8.7 | 13.8 | 16.6 | 14.2
CC1(C)Cc2c(sc3nc(SCC(=O)Nc4ccccc4)nc(N)c23)CO1 | -1.9 | -3.0 | 31.0* | -35.2 | -0.7
CCCCCCCCCc1cc(OC(=O)c2c(CCCCCCCCC)cc(O)cc2O[C@@H]2O[C@H](CO)[C@@H](O)[C@H](O)[C@H]2O)cc(O)c1C(=O)O | 97.5* | 84.4* | 100.6* | 101.2* | 100.4*
Fc1ccc(-c2noc(-c3nnc(NCc4cccnc4)c4ccccc34)n2)cc1 | 0.8 | -4.0 | -7.7 | -1.6 | 4.1
CN(C(=O)COc1ccc(-n2cnnn2)cc1)C(c1ccccc1)c1ccccc1 | 7.8 | 1.3 | 18.0 | 0.4 | -15.5
COc1c2n(c3ccccc13)[C@@]1(O)C(=O)N(C)C(=O)[C@@]1(O)c1c-2n(C)c2ccc(Cl)cc12 | 24.9 | 9.2 | 41.8* | 50.2* | 16.6
O=S1(=O)CCN(CC2CCCO2)c2c(Oc3ccccc3)nc(F)c(Cl)c21 (stereo not given) | 4.5 | 9.4 | 29.6 | 7.0 | -149.3
COc1ccc(CN(C(=O)C2Cc3cc(Cl)ccc3O2)C2CC2)cc1 (stereo not given) | 1.2 | 3.3 | -16.3 | 2.0 | -36.1
CS(=O)(=O)c1cccc(N2CCN(Cc3ccc(F)cc3F)C2=O)c1 | -3.7 | -0.5 | 33.1* | -4.8 | -4.2
CSc1cccc(NC(=O)C2C3C=CC4(O3)C2C(=O)N(CCc2ccccc2)C4C(=O)NC2CCCCC2)c1 (stereo not given) | 39.4* | -1.5 | 0.0 | 11.2 | -6.2
